Screens (PubChem BioAssay)
HCV inhibitor: qHTS Assay for Inhibitors of Hepatitis C Virus (HCV) | Huh7.5.1 HCVcc-Cre infection, luciferase reporter, 44 h | Potency, µM (doses to about 41.8 µM), for the others: at the top dose activity change, negative = inhibition, actives largely listed as inhibitors | 340,000 tested, 3.4% active | AID 651820, 2012; further: potency means the concentration at half of the fitted maximal effect
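After 44 h co-culture of compound, cells and HCVcc-Cre (~0.5 moi), substrate is added for 15 min at room temperature and luciferase measured over 15 sec. Cells were seeded at 1,000/well and pre-cultured 4 h.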
Giardia FBPA inh: qHTS Assay for Inhibitors of Fructose-1,6-bisphosphate Aldolase from Giardia Lamblia. purified Giardia FBPA. Potency, µM (series often up to 59.6 µM), inactives show top-dose activity, negative = inhibition, hits mostly inhibitors. 290,000 tested, 0.71% active; further: potency means the concentration at half of the fitted maximal effect; nearly all actives have a fitted effect of over 55% in size
Target sequence (A8B2U2 whole entry, looked up): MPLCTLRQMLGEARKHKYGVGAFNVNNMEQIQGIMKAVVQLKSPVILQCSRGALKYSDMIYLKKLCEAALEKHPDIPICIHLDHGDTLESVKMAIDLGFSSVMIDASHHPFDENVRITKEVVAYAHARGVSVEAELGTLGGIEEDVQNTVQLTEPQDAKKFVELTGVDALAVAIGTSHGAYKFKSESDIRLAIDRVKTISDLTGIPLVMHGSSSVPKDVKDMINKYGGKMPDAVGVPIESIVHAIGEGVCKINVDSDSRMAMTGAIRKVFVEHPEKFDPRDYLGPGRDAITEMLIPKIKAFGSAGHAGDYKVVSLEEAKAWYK
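40 nM FBPA preincubated 10 min at RT with compound (up to 57.5 uM final), then substrate plus GAPDH/TPI/NAD/arsenate coupling and diaphorase/resazurin added. Fluorescence read after 20 min at RT, 525/598 nm.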
MARV entry inh: qHTS for inhibitors of binding or entry into cells for Marburg Virus | Marburg virus pseudotyped entry inhibition, cell reporter | Potency, µM (highest dose often 37.8 µM), for the others: top-dose activity change, negative = inhibition, actives largely listed as inhibitors | 300,000 tested, 1.8% active | AID 540276, 2011; calls by dose curve; tested in HEK293 cells; further: potency means the concentration at half of the fitted maximal effect
Lassa entry inh: qHTS for Inhibitors of binding or entry into cells for Lassa Virus; Lassa virus pseudotype entry inhibition, cell reporter; 300,000 tested, 1.2% active; Potency, µM (top dose mostly 37.9 µM), for the others: top-dose activity change, negative = inhibition, actives largely listed as inhibitors; calls by dose curve; tested in HEK293 cells; further: potency means the concentration at half of the fitted maximal effect; nearly all actives have a fitted effect of over 50% in size
FMDV inh: High Throughput Screening for Foot and Mouth Disease Virus Antivirals; 410,000 tested, 1.2% active; FMDV antiviral cell-based qHTS; Potency, µM (highest dose often 57.9 µM), for inactives: top-dose activity change, negative = inhibition, usual class: inhibitors; calls by dose curve; tested in HEK293T cells; further: read-out not given here; potency means the concentration at half of the fitted maximal effect; nearly all actives have a fitted effect of over 45% in size
HCMV antiviral: qHTS Assay for inhibitors of the human cytomegalovirus (HCMV); HFF cells, HCMV-luciferase reporter, 72 h; active compounds read low; 410,000 tested, 4.5% active; activity change, negative = inhibition, % at 57.5 µM; AID 1259415, 2018; in the data active means activity change below about -60%; inconclusive means no clear call, values can overlap the other calls; inactive means above about -39%
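Human foreskin fibroblasts infected with luciferase-reporter HCMV at MOI 1 PFU/cell, compounds at two doses. Luciferase measured 72 h post infection; normalized to buffer-only basal and Salinomycin (10uM) controls.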
* marks the source's active call; other numbers are inactive results; ? = inconclusive; / = no result given; [ ] = dose if it differs, or a comment. Most compounds without a hit are left out; they make up all but 8.3% or so of the library. Unless noted, the call rests on the fitted dose curve; in most records, active means well fitted curve in the direction sought with a large enough effect; inconclusive means small, poorly fitted or top-dose-only effect, or another doubt; inactive means no such curve, though single readings can be large; an effect the other way counts as inactive or inconclusive. On the % scale 0 is the no-effect control and ±100 the full control effect.

SMILES | HCV inhibitor | Giardia FBPA inh | MARV entry inh | Lassa entry inh | FMDV inh | HCMV antiviral
CCCn1c(-c2ccc(F)cc2)nc2c(NCCCN3CCCCC3C)nc(C)nc21 (stereo not drawn) | / | 1% | / | / | / | /
Cc1ccccc1N=CC1=C(O)c2ccccc2C1=O | -3% | -12% | 8.9µM* | 10µM* | 8.9µM* | 23
O=C(/C=C/c1ccccc1)CC(O)(c1ccccc1)C(F)(F)C(F)F (stereo not drawn) | ? | -8% | ? | ? | / | ?
CCOC(=O)N1CCN(c2c(NCCCN(C)c3ccccc3)c(=O)c2=O)CC1 | -1% | -5% | / | / | -16% | -75*
Nc1nonc1-n1nnc(C(=O)N/N=C/c2cccc(Cl)c2)c1CN1CCCCCC1 | 19% | / | / | / | 0% | 11
O=C(Nc1nc(-c2ccc3ccccc3c2)cs1)C1CCN(S(=O)(=O)c2cccs2)CC1 | ? | 3% | -2% | ? | ? | -75*
CS(=O)(=O)c1ccc(C(O)C(CO)NC(=O)C(Cl)Cl)cc1 (stereo not drawn) | / | 5% | / | / | 16% | /
C/C(=N/NC(=O)c1ccoc1C)c1cccc(NC(=O)C(F)(F)F)c1 | -6% | 0% | ? | ? | 4% | 13
CC(NCc1ccccc1)C1COc2ccccc2O1 (stereo not drawn) | 9% | -17% | -9% | -14% | -4% | -20
C[C@H](CO)N1C[C@H](C)[C@H](CN(C)Cc2cccc(F)c2)Oc2ncc(C3=CCCC3)cc2C1=O | / | / | / | / | / | 12
Cc1c(C(=O)NCC(C)C)sc2ncnc(NCC3CCCO3)c12 (stereo not drawn) | / | / | / | / | 0% | /
Cc1ccc(N(CC(=O)Nc2cc(Cl)ccc2Oc2ccccc2)S(C)(=O)=O)c(C)c1 | 11µM* | -9% | ? | ? | ? | -10
C=CCn1c(SCC(=O)NCC)nnc1-c1cc2c(s1)CCC(CC)C2 (stereo not drawn) | ? | 8% | 0% | 0% | -3% | -68*
CC(=O)OC[C@H]1O[C@H](CC=NOCC[C@@H]2C=C[C@@H](OC(C)=O)[C@@H](COC(C)=O)O2)C=C[C@@H]1OC(C)=O | / | / | 10%[14.2 µM] | / | / | /
Cc1cccc(CN2C(=O)N/C(=C/c3ccc(C)s3)C2=O)c1 | ? | 0% | ? | 3.2µM* | 2% | 2
CCCOc1ccccc1C1CC(=O)Nc2cc3c(cc21)OCCO3 (stereo not drawn) | 2.5µM* | -14% | 2.8µM* | ? | 22µM* | /
CCCOc1cccc(C(=O)N(Cc2cc(OC)c(OC)c(OC)c2)C2CCS(=O)(=O)C2)c1 (stereo not drawn) | / | / | 1%[46.1 µM] | -1%[46.1 µM] | -2% | -3
CCc1ccc2oc(C(=O)NCCc3ccc(OC)c(OC)c3)cc(=O)c2c1 | / | / | -24%[46.1 µM] | -22%[46.1 µM] | ? | -39
O=C(c1ccncc1)N1CCCC(N2CCN(c3cccc(C(F)(F)F)c3)CC2)C1 (stereo not drawn) | 7% | / | / | / | -3% | -31
COc1cc(NC(=O)CN(C)S(=O)(=O)c2ccc3c(c2)CCCC(=O)N3)cc(OC)c1OC | / | / | / | 24%[46.1 µM] | -22% | -1
Cc1ccccc1Cn1cc(NC(=O)CSc2nc3c(c(C(F)(F)F)n2)CCc2ccccc2-3)cn1 | 13µM* | -1% | ? | 6% | -23% | -27
COc1ccccc1C(=O)NC(=S)Nc1cccnc1Cl | 11µM* | -7% | ? | ? | -28% | 56
N#Cc1ccc2nc(-c3ccc(CN4CCC(n5cc(-c6ccccc6)[nH]c5=O)CC4)cc3)c(-c3ccccc3)nc2c1 | / | / | / | / | / | -99*
O=c1cc(-c2ccccc2F)[nH]c2cc3c(cc12)OCO3 | / | / | 16% | 9% | / | /
COc1ccccc1N(C)S(=O)(=O)c1ccc(C(=O)N(C)Cc2ccc(Cl)s2)cc1 | ? | / | ? | 11µM* | ? | -22
SMILES | HCV inhibitor | Giardia FBPA inh | MARV entry inh | Lassa entry inh | FMDV inh | HCMV antiviral
CCCc1c(-c2ccccc2Br)ncn1Cc1ccccc1OC | / | / | / | / | ? | -73*
COc1ccccc1CNC(=O)c1ccc(N2CCCC2)c(NC(=O)NCc2ccccc2)c1 | / | / | / | ? | -30% | ?
COc1ccc(OC)c(C(c2nnnn2C2CCCC2)N2CCN(c3ccccc3F)CC2)c1 (stereo not drawn) | ? | -13% | 10µM* | ? | 11% | -2
Cn1c(SCC(=O)Nc2sccc2C(N)=O)nc2ccccc2c1=O | 1% | / | ? | -15% | -26% | -20
COc1ccc2c(c1)CC(C(=O)Nc1ccc(OC)cc1OC)CO2 (stereo not drawn) | / | / | / | ? | -10% | 4
COc1ccc(/C=C/C(=O)CC(O)(c2ccccc2)C(F)(F)F)cc1 (stereo not drawn) | -12% | 4% | ? | ? | 35µM* | -100*
CCOC(=O)c1cc(C)n(CCc2ccccc2)c1C | ? | 1% | -2%[46.1 µM] | -3% | 0% | -1
COc1ccc(Cl)cc1NC(=O)CN(C)C(=O)c1cc2c(F)cccc2s1 | 4µM* | / | / | / | 9% | -27
CC(=O)OC1CC2C(C)(C)C(=O)CC[C@]2(C)C2CC[C@]3(C)C(=CC(=O)OC3c3ccoc3)[C@]12C (stereo partly drawn) | / | 0% | / | / | -5% | /
O=S1(=O)C=CCN1C1CCCC1 | / | / | / | 7%[46.1 µM] | / | /
CCN(CC)c1ccc(/C=N/NC(=O)c2cccc(S(=O)(=O)Nc3ccccc3OC)c2)c(O)c1 | 10µM* | -11% | 5.6µM* | 0.32µM* | -1% | -103*
Oc1c(CN2CCOCC2)cc(CN2CCOCC2)c(O)c1O | 11% | / | 0%[46.1 µM] | 9%[46.1 µM] | -3% | -8
Cc1ccc(C(=O)C2CCN(CC(=O)N3CCN(c4ccc(F)cc4)CC3)CC2)cc1 | -28% | 0% | ? | -22%[46.1 µM] | -22% | -70*
Fc1ccc(F)c(NC(=S)NCCc2ccccc2)c1 | -14% | 0% | ? | ? | 19% | -66*
Cc1ccc(-c2ocnc2C(=O)Nc2ccccc2NC(=O)c2ccccn2)cc1 | ? | 13% | ? | -20% | -13% | ?
COCCNc1nc(-c2cc(-c3ccccc3)on2)cc(C(C)C)n1 | 10µM* | -3% | / | / | -16% | -63*
O=C(c1cccn2c(=O)c3cc(Br)ccc3nc12)N1CCN(c2ccccn2)CC1 | ? | 1% | -5% | 1% | 0% | 10
Cc1ccc(CNC(=O)c2ccc(N3CCCC3=O)cc2)cc1 | -11% | 1% | 8% | -1% | 47% | -18
Cc1ccc(C(=O)NC(=S)NNC(=O)c2ccccc2)cc1 | -2% | 17% | / | / | 10% | 7
Cc1nc(Nc2ccc(C(=O)O)cc2)sc1-c1ccccc1 | 21% | 8% | ? | ? | 7.1µM* | 14
CC(C)Oc1cccnc1N(C)C1CCN(Cc2ccccc2)CC1 | -18% | 2% | 1.8µM* | -9% | -21% | -11
Cc1ccccc1C(=O)NCC(=O)Nc1ccc(C)c(S(=O)(=O)N2CCCCCC2)c1 | 8.9µM* | / | ? | ? | 35µM* | -12
O=C(/C=C\c1ccco1)Nc1cc([N+](=O)[O-])ccc1F | 3% | 3% | ? | ? | -6% | -87*
COc1cccc([C@@H]2Oc3ccc(OC)cc3C[C@@H]2OC(=O)N[C@H]2CCCc3ccccc32)c1 | / | / | 3%[14.2 µM] | / | / | /
CN(Cc1ccccc1)C(=O)c1[nH]cnc1C(=O)NCc1ccccc1 | -27% | / | / | / | -4% | -61*
COc1cccc(OCc2cc(C3Nc4ccccc4C(=O)N3Cc3ccco3)ccc2OC)c1 (stereo not drawn) | ? | -9% | ? | 8.9µM* | -21% | -21
